Reference: PubChem BioAssay AID1159580 (chemical genetic matrix, 2015)
Values joined by “and” are separate entries in the source; they are usually repeats but may differ in a detail not shown here. Identical values can stand only once. Out of some 5,500 compounds screened, about 2,000 (36%) were called active. Another 18% or so got no clear call; they are omitted. Rule as the data show it: active = normalized growth mostly below about 0.91 (no sharp cut-off); inconclusive = no clear call, values can overlap the other calls; inactive = mostly above about 0.92. The list shows a part of the results.

Assay: chemical genetic growth profiling, strain panel (AID 1159580);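 also: tested at 20 µM; growth read once vehicle control cultures reached saturation at 30 °C; 1 = growth at the plate median or of vehicle wells; lower values mean less growth of the strain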
Details: S. cerevisiae deletion strains, growth OD

Measured: normalized growth

CC1(C)C(=O)C=C[C@@]2(C)C1=C(O)C(=O)[C@]1(C)C2CC[C@@]2(C)[C@H](c3ccoc3)C[C@H]3O[C@]321 (stereo partly specified)
active: locus YAL026C, strain drs2, stronger effect = lower value 0.893 | locus YBL061C, strain skt5, stronger effect = lower value 0.884 | locus YBR009C, strain hhf1, stronger effect = lower value 0.672 | locus YBR023C, strain chs3, stronger effect = lower value 0.908 | locus YBR231C, strain swc5, stronger effect = lower value 0.901 | locus YBR279W, strain paf1, stronger effect = lower value 0.908 | locus YCL011C, strain gbp2, stronger effect = lower value 0.827 | locus YCL016C, strain dcc1, stronger effect = lower value 0.901 | locus YCL029C, strain bik1, stronger effect = lower value 0.879 | locus YCL061C, strain MRC1, stronger effect = lower value 0.897 | locus YDL035C, strain GPR1, stronger effect = lower value 0.641 | locus YDL074C, strain BRE1, stronger effect = lower value 0.377 | locus YDL101C, strain DUN1, stronger effect = lower value 0.786 | locus YDL134C, strain PPH21, stronger effect = lower value 0.608 | locus YDL192W, strain arf1, stronger effect = lower value 0.743 | locus YDR101C, strain arx1, stronger effect = lower value 0.843 | locus YDR137W, strain rgp1, stronger effect = lower value 0.602 | locus YDR159W, strain sac3, stronger effect = lower value 0.549 | locus YDR162C, strain NBP2, stronger effect = lower value 0.226 | locus YDR195W, strain ref2 0.785 | locus YDR297W, strain sur2, stronger effect = lower value 0.869 | locus YDR318W, strain mcm21, stronger effect = lower value 0.762 | locus YDR392W, strain spt3, stronger effect = lower value 0.219 | locus YDR502C, strain sam2, stronger effect = lower value 0.833 | locus YEL003W, strain gim4, stronger effect = lower value 0.851 | locus YER015W, strain faa2, stronger effect = lower value 0.902 | locus YER155C, strain BEM2 (second series), stronger effect = lower value 0.814 | locus YER155C, strain BEM2, stronger effect = lower value 0.57 | locus YER167W, strain BCK2, stronger effect = lower value 0.768 | locus YGL086W, strain mad1, stronger effect = lower value 0.767 | locus YGL173C, strain kem1, stronger effect = lower value 0.872 | locus YGL248W, strain PDE1, stronger effect = lower value 0.766 | locus YGL253W, strain hxk2, stronger effect = lower value 0.871 | locus YGR078C, strain PAC10, stronger effect = lower value 0.513 | locus YGR135W, strain pre9, stronger effect = lower value 0.854 | locus YGR252W, strain gcn5, stronger effect = lower value 0.734 | locus YHR013C, strain ard1, stronger effect = lower value 0.842 | locus YHR027C, strain rpn1, stronger effect = lower value 0.917 | locus YHR030C, strain SLT2, stronger effect = lower value 0.697 and 0.536 | locus YHR079C, strain IRE1, stronger effect = lower value 0.821 | locus YHR129C, strain ARP1, stronger effect = lower value 0.613 | locus YHR142W, strain chs7, stronger effect = lower value 0.8 | locus YIL066C, strain RNR3, stronger effect = lower value 0.381 | locus YIL125W, strain kgd1, stronger effect = lower value 0.928 | locus YIR030C, strain dcg1, stronger effect = lower value 0.907 | locus YJL095W, strain BCK1 (second series), stronger effect = lower value 0.777 | locus YJL095W, strain BCK1, stronger effect = lower value 0.363 and 0.62 | locus YJL129C, strain trk1, stronger effect = lower value 0.776 | locus YJL164C, strain tpk1, stronger effect = lower value 0.838 | locus YJL166W, strain qcr8, stronger effect = lower value 0.748 | locus YJL187C, strain SWE1 (second series), stronger effect = lower value 0.808 | locus YJR043C, strain POL32, stronger effect = lower value 0.781 | locus YJR066W, strain TOR1, stronger effect = lower value 0.757 | locus YKL085W, strain MDH1 (second series), stronger effect = lower value 0.885 | locus YKL085W, strain MDH1, stronger effect = lower value 0.885 | locus YKL160W, strain elf1, stronger effect = lower value 0.872 | locus YKL190W, strain CNB1, stronger effect = lower value 0.751 | locus YKR001C, strain vps1, stronger effect = lower value 0.777 | locus YLR027C, strain aat2, stronger effect = lower value 0.791 | locus YLR039C, strain RIC1, stronger effect = lower value 0.404 | locus YLR058C, strain SHM2, stronger effect = lower value 0.782 | locus YLR113W, strain HOG1, stronger effect = lower value 0.776 | locus YLR221C, strain rsa3, stronger effect = lower value 0.759 | locus YLR258W, strain gsy2, stronger effect = lower value 0.88 | locus YLR262C, strain YPT6 (second series), stronger effect = lower value 0.624 | locus YLR262C, strain YPT6, stronger effect = lower value 0.382 | locus YLR268W, strain sec22, stronger effect = lower value 0.788 | locus YLR320W, strain mms22, stronger effect = lower value 0.639 | locus YLR342W, strain FKS1 (second series), stronger effect = lower value 0.578 | locus YLR342W, strain FKS1, stronger effect = lower value 0.881 | locus YLR371W, strain rom2, stronger effect = lower value 0.706 | locus YLR418C, strain cdc73, stronger effect = lower value 0.318 | locus YML016C, strain PPZ1, stronger effect = lower value 0.887 | locus YML032C, strain rad52, stronger effect = lower value 0.811 | locus YML120C, strain ndi1, stronger effect = lower value 0.884 | locus YML124C, strain tub3, stronger effect = lower value 0.922 | locus YMR058W, strain fet3, stronger effect = lower value 0.875 | locus YMR125W, strain sto1, stronger effect = lower value 0.876 | locus YMR205C, strain PFK2, stronger effect = lower value 0.674 | locus YMR223W, strain ubp8, stronger effect = lower value 0.865 | locus YMR307W, strain GAS1, stronger effect = lower value 0.502 | locus YNL071W, strain lat1, stronger effect = lower value 0.44 | locus YNL233W, strain BNI4, stronger effect = lower value 0.706 | locus YNL307C, strain MCK1, stronger effect = lower value 0.505 | locus YNR052C, strain pop2, stronger effect = lower value 0.863 | locus YOL147C, strain pex11, stronger effect = lower value 0.804 | locus YOR001W, strain rrp6, stronger effect = lower value 0.841 | locus YOR061W, strain CKA2, stronger effect = lower value 0.847 | locus YOR069W, strain VPS5, stronger effect = lower value 0.889 | locus YOR070C, strain gyp1, stronger effect = lower value 0.809 | locus YOR083W, strain WHI5, stronger effect = lower value 0.875 | locus YOR106W, strain vam3, stronger effect = lower value 0.801 | locus YOR136W, strain idh2, stronger effect = lower value 0.891 | locus YOR144C, strain elg1, stronger effect = lower value 0.855 | locus YOR184W, strain ser1, stronger effect = lower value 0.487 | locus YOR231W, strain MKK1, stronger effect = lower value 0.706 | locus YOR265W, strain rbl2, stronger effect = lower value 0.918 | locus YOR290C, strain snf2, stronger effect = lower value 0.84 | locus YPL051W, strain arl3, stronger effect = lower value 0.831 | locus YPL240C, strain hsp82, stronger effect = lower value 0.861 | locus YPL256C, strain CLN2, stronger effect = lower value 0.747 | locus YPR119W, strain clb2, stronger effect = lower value 0.915 | locus YPR163C, strain tif3, stronger effect = lower value 0.665 | locus YPR167C, strain met16, stronger effect = lower value 0.85 | strain wtn01, stronger effect = lower value 0.765
inactive: locus YAL021C, strain ccr4, stronger effect = lower value 0.995 | locus YAL030W, strain snc1, stronger effect = lower value 0.96 | locus YBR021W, strain FUR4, stronger effect = lower value 0.996 | locus YBR171W, strain sec66, stronger effect = lower value 0.916 | locus YBR229C, strain ROT2, stronger effect = lower value 0.923 | locus YCL069W, strain vba3, stronger effect = lower value 0.959 | locus YCR088W, strain abp1, stronger effect = lower value 0.962 | locus YDL005C, strain med2, stronger effect = lower value 0.957 | locus YDL040C, strain nat1, stronger effect = lower value 0.957 | locus YDL185W, strain tfp1, stronger effect = lower value 0.955 | locus YDR001C, strain nth1, stronger effect = lower value 0.967 | locus YDR069C, strain doa4, stronger effect = lower value 0.99 | locus YDR334W, strain swr1, stronger effect = lower value 0.965 | locus YDR335W, strain msn5, stronger effect = lower value 0.969 | locus YDR388W, stronger effect = lower value 0.982 | locus YEL037C, strain rad23, stronger effect = lower value 0.966 | locus YEL061C, strain CIN8 (second series), stronger effect = lower value 0.95 | locus YER016W, strain bim1, stronger effect = lower value 0.934 | locus YER110C, stronger effect = lower value 0.978 | locus YER111C, strain swi4, stronger effect = lower value 0.925 | locus YFR010W, strain ubp6, stronger effect = lower value 0.95 | locus YGL078C, strain dbp3, stronger effect = lower value 0.934 | locus YGL167C, strain pmr1, stronger effect = lower value 0.954 | locus YGL227W, strain vid30, stronger effect = lower value 0.949 | locus YGL240W, strain doc1, stronger effect = lower value 0.916 | locus YHR079C, strain IRE1 (second series), stronger effect = lower value 0.972 | locus YHR094C, strain hxt1, stronger effect = lower value 0.975 | locus YHR200W, strain rpn10, stronger effect = lower value 0.951 | locus YIL073C, strain SPO22, stronger effect = lower value 0.868 | locus YJL092W, strain hpr5, stronger effect = lower value 0.961 | locus YJL115W, strain asf1, stronger effect = lower value 0.969 | locus YJL134W, strain LCB3, stronger effect = lower value 0.966 | locus YJL154C, strain vps35, stronger effect = lower value 0.977 | locus YJL168C, strain set2, stronger effect = lower value 0.985 | locus YJL187C, strain SWE1, stronger effect = lower value 0.928 | locus YKL009W, strain mrt4, stronger effect = lower value 0.885 | locus YKL068W, stronger effect = lower value 0.942 | locus YKR026C, strain gcn3, stronger effect = lower value 0.965 | locus YKR091W, strain srl3, stronger effect = lower value 0.969 | locus YLL001W, strain dnm1, stronger effect = lower value 0.931 | locus YLL026W, stronger effect = lower value 0.944 | locus YLL041C, strain sdh2, stronger effect = lower value 0.991 | locus YLR102C, strain apc9, stronger effect = lower value 0.967 | locus YLR357W, strain rsc2, stronger effect = lower value 1.03 | locus YLR370C, strain arc18, stronger effect = lower value 0.959 | locus YLR384C, strain iki3, stronger effect = lower value 0.973 | locus YMR078C, strain ctf18, stronger effect = lower value 0.936 | locus YMR129W, stronger effect = lower value 0.969 | locus YMR231W, strain pep5, stronger effect = lower value 0.931 | locus YNL067W, strain RPL9B, stronger effect = lower value 0.876 | locus YNL183C, strain NPR1, stronger effect = lower value 0.848 | locus YNL209W, strain ssb2, stronger effect = lower value 0.943 | locus YNL248C, strain rpa49, stronger effect = lower value 0.938 | locus YNL250W, strain rad50, stronger effect = lower value 0.97 | locus YNL271C, strain bni1, stronger effect = lower value 0.96 | locus YNL298W, strain CLA4, stronger effect = lower value 0.922 | locus YNL322C, strain KRE1 (second series), stronger effect = lower value 0.981 | locus YNR049C, strain mso1, stronger effect = lower value 0.962 | locus YOL006C, strain TOP1, stronger effect = lower value 0.666 | locus YOL012C, strain htz1 0.626 | locus YOR080W, strain dia2, stronger effect = lower value 0.964 | locus YOR270C, strain vph1, stronger effect = lower value 0.897 | locus YOR316C, strain cot1, stronger effect = lower value 0.984 | locus YPL078C, strain atp4, stronger effect = lower value 0.939 | locus YPL106C, strain sse1, stronger effect = lower value 0.91 | locus YPR141C, strain kar3, stronger effect = lower value 0.96
